In PubChem BioAssay (NCATS):
“And” between values parts separate entries of the source, which are not always exact repeats. Equal values may be shown once. Inconclusive results are not listed. The source made the active and inactive calls. Unless noted, the call rests on the fitted dose curve; in most records, active means well fitted curve in either direction with a large enough effect (not every such curve was filed as active); inconclusive means small, poorly fitted or top-dose-only effect, or another doubt; inactive means flat fitted curve, though single readings scatter.

Tested on: not listed separately
Assay: AP1 Signaling Pathway (AID 357); further: on the % scale 0 is the no-effect control and ±100 the full control effect
Conditions: ME-180 AP-1-bla reporter, EGF-induced, beta-lactamase ratio, 5 h; at 38 µM (top of the series)
Outline: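 ME-180 cells with beta-lactamase reporter under AP-1 response element, stimulated with EC50 EGF; compounds tested in titration series, 5 h at 37 °C. CCF4 substrate added 2.5 h at room temperature; 460/530 nm emission ratio gave %activity and AC50.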

Row | SMILES | activity change, negative = inhibition
1 | CC(N)=NCc1cccc(CN)c1 | -2.56% (inactive)
2 | O=C(O)c1cc(=O)c2ccc(Cl)cc2[nH]1 | -5.86% (inactive)
3 | NCCCCCCNS(=O)(=O)c1cccc2c(Cl)cccc12 | 7.92% (inactive)
4 | CCCn1c(=O)c2[nH]c(-c3ccc(OCC(=O)Nc4ccc(C#N)cc4)cc3)nc2n(CCC)c1=O | -2.44% (inactive)
5 | CN(C)CCCCSC(=N)N | 1.82% (inactive)
6 | Cn1cnc2c(NC3CCCC3)ncnc21 | -18% (inactive)

Molecular target: Cytochrome P450 1A2 (Homo sapiens) (UniProt P05177)
Sequence (P05177 whole entry, looked up): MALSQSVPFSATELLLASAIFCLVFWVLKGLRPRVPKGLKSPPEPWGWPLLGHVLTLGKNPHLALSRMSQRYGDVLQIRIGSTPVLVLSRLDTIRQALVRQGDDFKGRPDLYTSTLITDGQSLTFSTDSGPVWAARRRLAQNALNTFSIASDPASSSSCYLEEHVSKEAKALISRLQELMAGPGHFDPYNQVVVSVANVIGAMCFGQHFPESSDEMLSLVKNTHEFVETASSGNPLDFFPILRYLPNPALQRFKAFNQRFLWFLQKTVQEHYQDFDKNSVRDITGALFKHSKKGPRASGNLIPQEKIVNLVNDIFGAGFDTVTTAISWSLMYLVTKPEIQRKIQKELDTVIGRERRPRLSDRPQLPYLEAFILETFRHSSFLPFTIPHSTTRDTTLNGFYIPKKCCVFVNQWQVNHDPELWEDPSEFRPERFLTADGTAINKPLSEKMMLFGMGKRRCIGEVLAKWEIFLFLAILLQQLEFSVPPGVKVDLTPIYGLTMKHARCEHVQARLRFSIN
Assay: p450-cyp1a2 (AID 410; calls by dose curve; further: potency means the concentration at half of the fitted maximal effect;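 on activity change, negative = inhibition: -100% = full effect of reference inhibitor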)
Conditions: recombinant CYP1A2, luciferin-ME demethylation, luminescence; series mostly up to 57 µM
Outline: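 Inhibition was calculated relative to 57 uM furafylline (full inhibition). The reaction used human CYP1A2 at 20nM with Luciferin-ME at its Km, 100uM, driven by an NADPH-regenerating system for 60 min at room temperature.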

Row | SMILES | Potency
7 | CC(N)=NCc1cccc(CN)c1 | inactive
8 | O=C(O)c1cc(=O)c2ccc(Cl)cc2[nH]1 | inactive
9 | NCCCCCCNS(=O)(=O)c1cccc2c(Cl)cccc12 | 7.94 µM (active) and 1.26 µM (active)
10 | CCCn1c(=O)c2[nH]c(-c3ccc(OCC(=O)Nc4ccc(C#N)cc4)cc3)nc2n(CCC)c1=O | 31.6 µM (active)
11 | Cn1cnc2c(NC3CCCC3)ncnc21 | 12.6 µM (active)
12 | O=C(OCCN1CCCCC1)c1c[nH]c2ccccc12 | 12.6 µM (active) and 15.8 µM (active)

Tested on: not listed separately
Assay: NFAT Signaling Pathway (AID 444);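 further: carbachol stimulus at about its EC50 of 1 µM final; on the % scale 0 is the no-effect control and ±100 the full control effect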
Conditions: Jurkat NFAT-bla M1, carbachol, beta-lactamase ratio, 5 h; at 38 µM (top of the series)
Outline: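 Read-out: CCF4 FRET ratio (460 nm/530 nm) after 1 h RT dye loading, used for %activity and AC50 from titration series. Cells: Jurkat NFAT-β-lactamase/M1 line, treated with compound plus 1 uM carbachol for 5 h, 37 °C.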

Row | SMILES | activity change, negative = inhibition
13 | CC(N)=NCc1cccc(CN)c1 | -2.12% (inactive)
14 | O=C(O)c1cc(=O)c2ccc(Cl)cc2[nH]1 | 3.07% (inactive)
15 | NCCCCCCNS(=O)(=O)c1cccc2c(Cl)cccc12 | -4.09% (inactive)
16 | CCCn1c(=O)c2[nH]c(-c3ccc(OCC(=O)Nc4ccc(C#N)cc4)cc3)nc2n(CCC)c1=O | -7.64% (inactive)
17 | CN(C)CCCCSC(=N)N | 1.09% (inactive)
18 | Cn1cnc2c(NC3CCCC3)ncnc21 | -0.777% (inactive)
19 | O=C(OCCN1CCCCC1)c1c[nH]c2ccccc12 | -11% (inactive)

Tested on: not listed separately
Assay: Stat Signaling Pathway (AID 446);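 further: ME-180 cervical cancer cells given 40 pM IL-6 alongside compound; SIE-controlled beta-lactamase reporter measured as 460/530 nm FRET emission ratio; on the % scale 0 is the no-effect control and ±100 the full control effect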
Conditions: ME-180 (cervical carcinoma) SIE beta-lactamase reporter, IL-6 stimulated, 5 h; at 38 µM (top of the series)
Outline: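 IL-6/STAT signaling read in ME-180 cells via an SIE beta-lactamase reporter. Stimulus was 40 pM IL-6 (its AC50) for 5 hrs, so both activation and inhibition register.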

Row | SMILES | activity, negative = inhibition
20 | CC(N)=NCc1cccc(CN)c1 | 3.99% (inactive)
21 | O=C(O)c1cc(=O)c2ccc(Cl)cc2[nH]1 | 42.7% (inactive)
22 | CCCn1c(=O)c2[nH]c(-c3ccc(OCC(=O)Nc4ccc(C#N)cc4)cc3)nc2n(CCC)c1=O | -13.8% (inactive)
23 | CN(C)CCCCSC(=N)N | -29.5% (inactive)
24 | Cn1cnc2c(NC3CCCC3)ncnc21 | 11.1% (inactive)
25 | O=C(OCCN1CCCCC1)c1c[nH]c2ccccc12 | -6.33% (inactive)

Molecular target: Glucocorticoid receptor (Homo sapiens) (UniProt P04150)
Sequence (P04150 whole entry, looked up): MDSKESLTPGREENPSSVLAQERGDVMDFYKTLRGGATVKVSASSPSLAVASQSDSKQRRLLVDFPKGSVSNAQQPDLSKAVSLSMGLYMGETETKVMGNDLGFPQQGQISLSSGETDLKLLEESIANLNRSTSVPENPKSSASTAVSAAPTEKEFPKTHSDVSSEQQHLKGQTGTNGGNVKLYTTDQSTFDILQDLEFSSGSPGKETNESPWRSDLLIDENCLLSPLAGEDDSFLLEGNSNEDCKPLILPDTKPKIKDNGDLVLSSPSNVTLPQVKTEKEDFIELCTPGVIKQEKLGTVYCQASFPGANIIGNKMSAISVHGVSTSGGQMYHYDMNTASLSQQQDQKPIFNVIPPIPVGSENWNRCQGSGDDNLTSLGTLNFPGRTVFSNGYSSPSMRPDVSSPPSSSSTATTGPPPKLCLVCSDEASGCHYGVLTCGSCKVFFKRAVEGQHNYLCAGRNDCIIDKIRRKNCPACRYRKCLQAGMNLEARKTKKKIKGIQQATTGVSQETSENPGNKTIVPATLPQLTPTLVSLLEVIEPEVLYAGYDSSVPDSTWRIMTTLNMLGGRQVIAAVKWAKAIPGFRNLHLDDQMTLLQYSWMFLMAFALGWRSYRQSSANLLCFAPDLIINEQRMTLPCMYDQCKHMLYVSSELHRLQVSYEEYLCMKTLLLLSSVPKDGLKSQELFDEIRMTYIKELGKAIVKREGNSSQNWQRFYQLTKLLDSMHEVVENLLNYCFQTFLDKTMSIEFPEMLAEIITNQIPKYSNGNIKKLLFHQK
Assay: GR-GFP Redistribution (AID 450;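 active means compounds whose dose series gives a full or clear partial fitted curve of increased nuclear translocation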; further: potency means the concentration at half of the fitted maximal effect)
Conditions: U2OS GR-GFP nuclear translocation, laser cytometry, 2 h

Row | SMILES | Potency
26 | CC(N)=NCc1cccc(CN)c1 | > 46 µM (inactive)
27 | O=C(O)c1cc(=O)c2ccc(Cl)cc2[nH]1 | > 46 µM (inactive)
28 | NCCCCCCNS(=O)(=O)c1cccc2c(Cl)cccc12 | > 46 µM (inactive)
29 | CCCn1c(=O)c2[nH]c(-c3ccc(OCC(=O)Nc4ccc(C#N)cc4)cc3)nc2n(CCC)c1=O | > 46 µM (inactive)
30 | CN(C)CCCCSC(=N)N | > 46 µM (inactive)
31 | Cn1cnc2c(NC3CCCC3)ncnc21 | > 46 µM (inactive)
32 | O=C(OCCN1CCCCC1)c1c[nH]c2ccccc12 | > 46 µM (inactive)

Molecular target: Glucocorticoid receptor (Homo sapiens) (UniProt P04150)
Assay: GR-EFC Redistribution (AID 451; calls by dose curve; further: potency means the concentration at half of the fitted maximal effect)
Conditions: CHO-K1 GR-EFC translocation, beta-gal luminescence, 2 h
Outline: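 Translocation of GR-ED fusion to nuclear EA restores b-gal, read by luminescence after 1 h room-temperature detection. Engineered CHO-K1 biosensor cells, 1,000/well, exposed 2 h at 37 C to titrations up to 46 uM final.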

Row | SMILES | Potency
33 | CC(N)=NCc1cccc(CN)c1 | > 46 µM (inactive)
34 | NCCCCCCNS(=O)(=O)c1cccc2c(Cl)cccc12 | > 46 µM (inactive)
35 | CCCn1c(=O)c2[nH]c(-c3ccc(OCC(=O)Nc4ccc(C#N)cc4)cc3)nc2n(CCC)c1=O | > 46 µM (inactive)
36 | CN(C)CCCCSC(=N)N | > 46 µM (inactive)
37 | Cn1cnc2c(NC3CCCC3)ncnc21 | > 46 µM (inactive)
38 | O=C(OCCN1CCCCC1)c1c[nH]c2ccccc12 | > 46 µM (inactive)

Molecular target: Mitogen-activated protein kinase 10 (Mus musculus) (UniProt Q61831)
Assay: JNK3 AlphaScreen Assay (AID 530);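 further: kinase came from lysate of stimulated human HepG2 cells; signal reports phosphorylation of biotinylated GST-cJun 1-79 at Ser73 with 10 µM ATP; on the % scale 0 is the no-effect control and ±100 the full control effect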
Conditions: JNK3 lysate, c-Jun phosphorylation; series mostly up to 57.1 µM
Outline: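 Room-temperature AlphaScreen kinase assay; pre-activated HepG2 lysate as JNK3 source, biotin-GST-cJun(1-79) substrate, 10 uM ATP, compound 15 min preincubation.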

Row | SMILES | Potency
39 | CC(N)=NCc1cccc(CN)c1 | inactive
40 | O=C(O)c1cc(=O)c2ccc(Cl)cc2[nH]1 | inactive
41 | NCCCCCCNS(=O)(=O)c1cccc2c(Cl)cccc12 | inactive
42 | CCCn1c(=O)c2[nH]c(-c3ccc(OCC(=O)Nc4ccc(C#N)cc4)cc3)nc2n(CCC)c1=O | inactive
43 | CN(C)CCCCSC(=N)N | inactive
44 | Cn1cnc2c(NC3CCCC3)ncnc21 | inactive
45 | O=C(OCCN1CCCCC1)c1c[nH]c2ccccc12 | inactive

Molecular target: 3',5'-cyclic-AMP phosphodiesterase 4B (Homo sapiens) (UniProt Q07343)
Sequence (Q07343 whole entry, looked up): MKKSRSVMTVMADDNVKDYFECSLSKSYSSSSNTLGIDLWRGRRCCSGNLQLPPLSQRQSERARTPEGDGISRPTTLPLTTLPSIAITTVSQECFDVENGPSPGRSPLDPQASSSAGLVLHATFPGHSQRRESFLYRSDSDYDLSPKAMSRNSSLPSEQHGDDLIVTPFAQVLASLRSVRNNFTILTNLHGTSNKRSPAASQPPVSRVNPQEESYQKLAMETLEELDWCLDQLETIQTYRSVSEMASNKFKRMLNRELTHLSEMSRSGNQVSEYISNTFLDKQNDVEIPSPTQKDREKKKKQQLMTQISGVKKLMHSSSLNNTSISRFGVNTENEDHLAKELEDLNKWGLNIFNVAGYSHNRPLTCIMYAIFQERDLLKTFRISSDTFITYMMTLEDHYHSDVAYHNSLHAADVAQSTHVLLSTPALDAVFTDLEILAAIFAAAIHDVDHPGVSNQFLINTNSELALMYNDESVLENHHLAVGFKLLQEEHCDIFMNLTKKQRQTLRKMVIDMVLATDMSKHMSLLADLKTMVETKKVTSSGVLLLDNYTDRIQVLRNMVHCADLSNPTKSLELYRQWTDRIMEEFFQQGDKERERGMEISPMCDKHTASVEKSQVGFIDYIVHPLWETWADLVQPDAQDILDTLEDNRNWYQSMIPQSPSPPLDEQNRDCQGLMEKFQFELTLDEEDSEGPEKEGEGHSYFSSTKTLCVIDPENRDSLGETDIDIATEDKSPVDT
Assay: qHTS Assay for Inhibitors of PDE-IV (AID 607; active means well fitted activation curve with a large enough effect in the main read-out, with a control signal flat, not every such curve was filed as active; further: % of control where 0% means no effect)
Conditions: HEK293 ACTOne CNG channel cells, membrane potential fluorescence; series mostly up to 22.9 µM
Outline: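 Live HEK293 cells with a modified cyclic nucleotide-gated (CNG) channel report intracellular cAMP via membrane-potential dye fluorescence (ex 535/em 590 nm). Endogenous PDE-IV was targeted. Compounds were tested at up to 22.9 uM final; RO 20-1724 100 uM served as control.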

Row | SMILES | Potency
46 | CC(N)=NCc1cccc(CN)c1 | inactive
47 | O=C(O)c1cc(=O)c2ccc(Cl)cc2[nH]1 | inactive
48 | NCCCCCCNS(=O)(=O)c1cccc2c(Cl)cccc12 | inactive
49 | CCCn1c(=O)c2[nH]c(-c3ccc(OCC(=O)Nc4ccc(C#N)cc4)cc3)nc2n(CCC)c1=O | inactive
50 | CN(C)CCCCSC(=N)N | inactive
51 | O=C(OCCN1CCCCC1)c1c[nH]c2ccccc12 | inactive

Molecular target: Guanine nucleotide-binding protein G(i) subunit alpha-1 (Homo sapiens) (UniProt P63096)
Sequence (P63096 whole entry, looked up): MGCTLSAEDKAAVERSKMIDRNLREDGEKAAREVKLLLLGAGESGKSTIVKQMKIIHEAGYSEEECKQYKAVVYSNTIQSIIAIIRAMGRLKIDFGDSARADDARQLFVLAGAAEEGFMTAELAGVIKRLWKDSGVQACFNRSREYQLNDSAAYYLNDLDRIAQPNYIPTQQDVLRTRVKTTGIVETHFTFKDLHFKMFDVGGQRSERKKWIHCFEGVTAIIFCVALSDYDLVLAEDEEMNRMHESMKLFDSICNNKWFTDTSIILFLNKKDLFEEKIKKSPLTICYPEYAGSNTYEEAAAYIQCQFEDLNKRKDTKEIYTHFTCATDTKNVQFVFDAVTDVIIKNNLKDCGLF
Assay: qHTS Assay for Inhibitors of RGS12 GoLoco Motif Activity (Green Fluorophore) (AID 879; active means well fitted curve in the direction sought with a large enough effect; an effect the other way counts as inactive or inconclusive;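 further: 0% = labeled peptide with Gαi1 and full inhibition = labeled peptide alone without protein; negative values mean loss of peptide binding seen as reduced polarization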)
Conditions: Galphai1/FITC-RGS12 GoLoco peptide, fluorescence polarization; series mostly up to 57.1 µM
Outline: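 Fluorescence polarization assay: 50 nM Gαi1 with 10 nM FITC-labeled RGS12 GoLoco peptide in 10 mM Tris pH 7.5, 150 mM NaCl, 0.1 mM GDP, 0.05% NP40, 10 min at room temperature with compound.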

Row | SMILES | outcome
52 | CC(N)=NCc1cccc(CN)c1 | inactive
53 | O=C(O)c1cc(=O)c2ccc(Cl)cc2[nH]1 | inactive
54 | NCCCCCCNS(=O)(=O)c1cccc2c(Cl)cccc12 | inactive
55 | CCCn1c(=O)c2[nH]c(-c3ccc(OCC(=O)Nc4ccc(C#N)cc4)cc3)nc2n(CCC)c1=O | inactive
56 | CN(C)CCCCSC(=N)N | inactive
57 | Cn1cnc2c(NC3CCCC3)ncnc21 | inactive
58 | O=C(OCCN1CCCCC1)c1c[nH]c2ccccc12 | inactive

Molecular target: Cytochrome P450 2C9 (Homo sapiens) (UniProt P11712)
Sequence (P11712 whole entry, looked up): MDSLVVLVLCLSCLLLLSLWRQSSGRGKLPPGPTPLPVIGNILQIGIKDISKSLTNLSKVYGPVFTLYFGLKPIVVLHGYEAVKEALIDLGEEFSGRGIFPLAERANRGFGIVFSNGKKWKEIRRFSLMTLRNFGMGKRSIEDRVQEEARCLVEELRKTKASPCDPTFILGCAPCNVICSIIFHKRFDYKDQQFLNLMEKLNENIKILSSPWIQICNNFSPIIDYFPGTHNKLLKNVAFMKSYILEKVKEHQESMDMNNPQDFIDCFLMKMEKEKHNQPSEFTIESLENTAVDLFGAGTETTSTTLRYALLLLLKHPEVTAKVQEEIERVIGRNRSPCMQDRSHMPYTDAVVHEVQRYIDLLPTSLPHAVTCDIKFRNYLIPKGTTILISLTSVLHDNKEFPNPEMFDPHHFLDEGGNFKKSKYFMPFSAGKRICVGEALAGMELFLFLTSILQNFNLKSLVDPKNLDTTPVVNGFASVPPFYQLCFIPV
Assay: qHTS Assay for Inhibitors and Substrates of Cytochrome P450 2C9 (AID 883; active means well fitted curve in the direction sought with a large enough effect; an effect the other way counts as inactive or inconclusive; further: nearly all actives have a fitted effect of over 60% in size; further: potency means the concentration at half of the fitted maximal effect)
Conditions: recombinant CYP2C9, luciferin-H luminescence, 60 min; series mostly up to 57.1 µM
Outline: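 Turnover of Luciferin-H (100uM, KM) by 10nM human CYP2C9 was measured over 60 min at 37C with NADPH regeneration; inhibitors and some substrates reduce luminescence. Data normalized to sulphaphenazole 57uM.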

Row | SMILES | Potency
59 | O=C(O)c1cc(=O)c2ccc(Cl)cc2[nH]1 | inactive
60 | NCCCCCCNS(=O)(=O)c1cccc2c(Cl)cccc12 | 3.16 µM (active)
61 | O=C(OCCN1CCCCC1)c1c[nH]c2ccccc12 | 2 µM (active)
